Test results reported in PubChem BioAssay AID1159580 (chemical genetic matrix, 2015).
Screen size: about 5,500 compounds; about 2,000 (36%) were called active. Not shown: some 18% with an inconclusive outcome. Cut-off read from the data, not from the text of the source: active = normalized growth mostly below about 0.91 (no sharp cut-off); inconclusive = no clear call, values can overlap the other calls; inactive = mostly above about 0.92. Some of the results follow.

Assay: chemical genetic growth profiling, strain panel (AID 1159580);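 note: tested at 20 µM; growth read once vehicle control cultures reached saturation at 30 °C; 1 = growth at the plate median or of vehicle wells; lower values mean less growth of the strain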
Settings: growth OD

Measured: normalized growth

Nc1ccc(S(=O)(=O)Nc2ncccn2)cc1
inactive: S. cerevisiae deletion strains, locus YJR066W, strain TOR1, stronger effect = lower value 0.92 | S. cerevisiae deletion strains, locus YJR075W, strain HOC1, stronger effect = lower value 0.992 | S. cerevisiae deletion strains, locus YKL009W, strain mrt4, stronger effect = lower value 1.01 | S. cerevisiae deletion strains, locus YKL068W, stronger effect = lower value 0.989 | S. cerevisiae deletion strains, locus YKL085W, strain MDH1 (second series), stronger effect = lower value 0.996 | S. cerevisiae deletion strains, locus YKL085W, strain MDH1, stronger effect = lower value 0.996 | S. cerevisiae deletion strains, locus YKL160W, strain elf1, stronger effect = lower value 1.01 | S. cerevisiae deletion strains, locus YKL190W, strain CNB1, stronger effect = lower value 0.989 | S. cerevisiae deletion strains, locus YKR001C, strain vps1, stronger effect = lower value 1 | S. cerevisiae deletion strains, locus YKR026C, strain gcn3, stronger effect = lower value 0.966 | S. cerevisiae deletion strains, locus YKR091W, strain srl3, stronger effect = lower value 0.978 | S. cerevisiae deletion strains, locus YLL001W, strain dnm1, stronger effect = lower value 0.977 | S. cerevisiae deletion strains, locus YLL026W, stronger effect = lower value 0.999 | S. cerevisiae deletion strains, locus YLL041C, strain sdh2, stronger effect = lower value 0.997 | S. cerevisiae deletion strains, locus YLR027C, strain aat2, stronger effect = lower value 0.983 | S. cerevisiae deletion strains, locus YLR039C, strain RIC1, stronger effect = lower value 0.999 | S. cerevisiae deletion strains, locus YLR058C, strain SHM2, stronger effect = lower value 0.976 | S. cerevisiae deletion strains, locus YLR102C, strain apc9, stronger effect = lower value 0.993 | S. cerevisiae deletion strains, locus YLR113W, strain HOG1, stronger effect = lower value 0.973 | S. cerevisiae deletion strains, locus YLR221C, strain rsa3, stronger effect = lower value 0.968 | S. cerevisiae deletion strains, locus YLR258W, strain gsy2, stronger effect = lower value 0.98 | S. cerevisiae deletion strains, locus YLR262C, strain YPT6 (second series), stronger effect = lower value 0.981 | S. cerevisiae deletion strains, locus YLR262C, strain YPT6, stronger effect = lower value 0.974 | S. cerevisiae deletion strains, locus YLR268W, strain sec22, stronger effect = lower value 1.05 | S. cerevisiae deletion strains, locus YLR320W, strain mms22, stronger effect = lower value 0.982 | S. cerevisiae deletion strains, locus YLR330W, strain CHS5, stronger effect = lower value 0.994 | S. cerevisiae deletion strains, locus YLR342W, strain FKS1 (second series), stronger effect = lower value 1.01 | S. cerevisiae deletion strains, locus YLR342W, strain FKS1, stronger effect = lower value 0.992 | S. cerevisiae deletion strains, locus YLR357W, strain rsc2, stronger effect = lower value 0.939 | S. cerevisiae deletion strains, locus YLR370C, strain arc18, stronger effect = lower value 0.982 | S. cerevisiae deletion strains, locus YLR384C, strain iki3, stronger effect = lower value 0.994 | S. cerevisiae deletion strains, locus YLR418C, strain cdc73, stronger effect = lower value 0.997 | S. cerevisiae deletion strains, locus YML016C, strain PPZ1, stronger effect = lower value 0.988 | S. cerevisiae deletion strains, locus YML032C, strain rad52, stronger effect = lower value 1.01 | S. cerevisiae deletion strains, locus YML120C, strain ndi1, stronger effect = lower value 0.969 | S. cerevisiae deletion strains, locus YML124C, strain tub3, stronger effect = lower value 1 | S. cerevisiae deletion strains, locus YMR058W, strain fet3, stronger effect = lower value 1.01 | S. cerevisiae deletion strains, locus YMR078C, strain ctf18, stronger effect = lower value 0.985 | S. cerevisiae deletion strains, locus YMR125W, strain sto1, stronger effect = lower value 0.955 | S. cerevisiae deletion strains, locus YMR129W, stronger effect = lower value 0.983 | S. cerevisiae deletion strains, locus YMR205C, strain PFK2, stronger effect = lower value 0.985 | S. cerevisiae deletion strains, locus YMR223W, strain ubp8, stronger effect = lower value 0.976 | S. cerevisiae deletion strains, locus YMR231W, strain pep5, stronger effect = lower value 0.979 | S. cerevisiae deletion strains, locus YMR307W, strain GAS1, stronger effect = lower value 1 | S. cerevisiae deletion strains, locus YNL067W, strain RPL9B, stronger effect = lower value 0.99 | S. cerevisiae deletion strains, locus YNL071W, strain lat1, stronger effect = lower value 0.969 | S. cerevisiae deletion strains, locus YNL153C, strain GIM3, stronger effect = lower value 0.987 | S. cerevisiae deletion strains, locus YNL183C, strain NPR1, stronger effect = lower value 0.942 | S. cerevisiae deletion strains, locus YNL209W, strain ssb2, stronger effect = lower value 0.967 | S. cerevisiae deletion strains, locus YNL233W, strain BNI4, stronger effect = lower value 0.994 | S. cerevisiae deletion strains, locus YNL248C, strain rpa49, stronger effect = lower value 0.974 | S. cerevisiae deletion strains, locus YNL250W, strain rad50, stronger effect = lower value 1 | S. cerevisiae deletion strains, locus YNL271C, strain bni1, stronger effect = lower value 0.998 | S. cerevisiae deletion strains, locus YNL298W, strain CLA4, stronger effect = lower value 1 | S. cerevisiae deletion strains, locus YNL307C, strain MCK1, stronger effect = lower value 1 | S. cerevisiae deletion strains, locus YNL322C, strain KRE1 (second series), stronger effect = lower value 0.959 | S. cerevisiae deletion strains, locus YNR049C, strain mso1, stronger effect = lower value 0.98 | S. cerevisiae deletion strains, locus YNR052C, strain pop2, stronger effect = lower value 0.995 | S. cerevisiae deletion strains, locus YOL006C, strain TOP1, stronger effect = lower value 0.968 | S. cerevisiae deletion strains, locus YOL012C, strain htz1 1.31 | S. cerevisiae deletion strains, locus YOL147C, strain pex11, stronger effect = lower value 1 | S. cerevisiae deletion strains, locus YOR001W, strain rrp6, stronger effect = lower value 0.948 | S. cerevisiae deletion strains, locus YOR061W, strain CKA2, stronger effect = lower value 0.968 | S. cerevisiae deletion strains, locus YOR069W, strain VPS5, stronger effect = lower value 1 | S. cerevisiae deletion strains, locus YOR070C, strain gyp1, stronger effect = lower value 0.991 | S. cerevisiae deletion strains, locus YOR080W, strain dia2, stronger effect = lower value 0.972 | S. cerevisiae deletion strains, locus YOR083W, strain WHI5, stronger effect = lower value 0.964 | S. cerevisiae deletion strains, locus YOR106W, strain vam3, stronger effect = lower value 0.981 | S. cerevisiae deletion strains, locus YOR136W, strain idh2, stronger effect = lower value 0.983 | S. cerevisiae deletion strains, locus YOR144C, strain elg1, stronger effect = lower value 0.996 | S. cerevisiae deletion strains, locus YOR184W, strain ser1, stronger effect = lower value 0.994 | S. cerevisiae deletion strains, locus YOR231W, strain MKK1, stronger effect = lower value 0.978 | S. cerevisiae deletion strains, locus YOR265W, strain rbl2, stronger effect = lower value 1.02 | S. cerevisiae deletion strains, locus YOR270C, strain vph1, stronger effect = lower value 0.919 | S. cerevisiae deletion strains, locus YOR290C, strain snf2, stronger effect = lower value 0.974 | S. cerevisiae deletion strains, locus YOR316C, strain cot1, stronger effect = lower value 0.984 | S. cerevisiae deletion strains, locus YPL051W, strain arl3, stronger effect = lower value 1.01 | S. cerevisiae deletion strains, locus YPL055C, strain LGE1, stronger effect = lower value 0.939 | S. cerevisiae deletion strains, locus YPL078C, strain atp4, stronger effect = lower value 0.992 | S. cerevisiae deletion strains, locus YPL106C, strain sse1, stronger effect = lower value 0.983 | S. cerevisiae deletion strains, locus YPL240C, strain hsp82, stronger effect = lower value 0.99 | S. cerevisiae deletion strains, locus YPL241C, strain CIN2, stronger effect = lower value 0.996 | S. cerevisiae deletion strains, locus YPL256C, strain CLN2, stronger effect = lower value 0.968 | S. cerevisiae deletion strains, locus YPR119W, strain clb2, stronger effect = lower value 0.983 | S. cerevisiae deletion strains, locus YPR141C, strain kar3, stronger effect = lower value 0.983 | S. cerevisiae deletion strains, locus YPR163C, strain tif3, stronger effect = lower value 1 | S. cerevisiae deletion strains, locus YPR167C, strain met16, stronger effect = lower value 0.989 | S. cerevisiae deletion strains, strain wtn01, stronger effect = lower value 1.01 | S. cerevisiae strains, strain wild type, stronger effect = lower value 0.988
